assay: NFkB reporter suppression in cystic fibrosis bronchial cells – cell-based, uHTS hits, panel, cytotoxicity readout, dose response (AID 624344); conditions: CF bronchial epithelial cells, PAF-induced NFkB reporter inhibition, with PAF, run 1; at 79 µM (top of the series) unless noted

SMILES	inhibition
Nc1ncc([N+](=O)[O-])c(N2CCCCCC2)n1	115%
CCOc1cc2c(cc1O)C(=NOC)CC1C2CCC2(C)C(O)CCC12 (stereo not drawn)	74%
CCC(CO)Oc1cc(NCc2ccc(Cl)cc2Cl)c2ncn(C(C)C)c2c1 (stereo not drawn)	105%
C=CC[C@]12CC=CC(=O)[C@@]1(O)O[C@H](c1ccc(OC)c(OC)c1)[C@H]2C	110%
COc1ccc(-n2nnnc2S(=O)(=O)Cc2ccc(C(=O)O)cc2)cc1	74.7%
C=C1C(=O)O[C@@H]2[C@H]1CC[C@H](C)[C@]1(O)CCC(=O)[C@@]21C	101%
COc1ccc(N(CCCN2C(=O)c3cccc4cccc(c34)C2=O)C(=O)c2ccncc2)cc1	5.78%
CC1CCN(Cc2c(C(=O)N/N=C/c3ccc(C(C)(C)C)cc3)nnn2-c2nonc2N)CC1	98.1%
CCOc1ccc(C(C(=O)NCC2CCCO2)N(Cc2cccs2)C(=O)c2snc(C(N)=O)c2N)cc1 (stereo not drawn)	99.5%
CC(C)(C)C(=O)/C(=C/c1ccncc1)n1cncn1	98.3%
Cc1ccc(-c2cc(C(=O)N(C)Cc3cnn(C)c3C)c3cc(Br)ccc3n2)cc1	109%
Nc1ncnc(N2CCc3ccccc32)c1[N+](=O)[O-]	115%
COc1cc(CN(C)c2ccc(S(=O)(=O)N3CCCC3)cn2)ccc1OC(F)F	82.4%
Cc1nc2sc(C(N)=O)c(N)c2c2c1CCCC2	116%
CN(Cc1ccccc1)c1ncnc(N)c1[N+](=O)[O-]	115%
CC(=O)c1c(O)cc(O)c(C(C)=O)c1O	110%
CCC(=O)c1ccc(O)c(CC=C(C)C)c1	114%
O=C(Nc1cccc(-c2cnc3ccccc3n2)c1)c1cccc(NC(=O)c2ccco2)c1	98.6%

Reference: PubChem BioAssay
